PubChem BioAssay AID2125 (NMMLSC, 2009)
Values without a mark were called inactive.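 The calls were made as follows: active = combined score above 50, rising as EC50 falls below 10 µM and growth at top dose drops; inactive = the rest.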 Peptide text beside a SMILES is read from it. * marks the point of attachment. Cbz = O=C(OCc1ccccc1)*

Test system: YE3959
Assay: growth inhibition of S. cerevisiae strain panel, profiling panel, 26S proteasome disassembly project, secondary panel, OD600 (AID 2125)
Conditions: growth OD600, 6-8 h, at 100 µM, hits give low values

**Q.** Which percent response (growth) does the source give for CC(=O)N1C(=O)C(=C2C=C(C)OC(C)=C2)c2ccccc21 here?
**A.** 60.8%

**Q.** How did the percent response (growth) turn out when CC(C)C[C@@H](C=O)NC(=O)[C@H](CC(C)C)NC(=O)[C@H](CC(C)C)NC(=O)OCc1ccccc1 (Cbz-Leu-Leu-Leu-aldehyde) was run?
**A.** 52.8%
